# Results as given in ChEMBL document CHEMBL4513142, “CO-ADD screening of Indiana University - Purdue University Indianapolis (USA) compounds”.
# Several values for one entry are separate records, joined by “and”; a condition that tells them apart may be missing. Equal values may be shown once. Results with a measured potency or affinity are listed apart.
# Columns and labels:
# Staphylococcus aureus = details: Concentration 32 ug.mL-1, ASSAY_TEST Inhibition of Bacterial Growth, detection method Absorption (OD600), MEDIA CAMHB, plate type 384well, NBS, CORNING #3640, time 18 hr
# Escherichia coli = details: Concentration 32 ug.mL-1, ASSAY_TEST Inhibition of Bacterial Growth, detection method Absorption (OD600), MEDIA CAMHB, plate type 384well, NBS, CORNING #3640, time 18 hr
compound,measurement,setting,value
NC(=O)[C@H](Cc1ccccc1)NC(=O)c1c(F)c(F)c(F)c(F)c1F,Inhibition,Staphylococcus aureus; 32 ug/mL,22.06% and 27.14%
same,Inhibition,Escherichia coli; 32 ug/mL,6.54% and 12.4%
NC(Cc1cccc(F)c1)C(=O)O.O=C(O)C(F)(F)F (stereo not given),Inhibition,Staphylococcus aureus; 32 ug/mL,11.07% and 11.98%
same,Inhibition,Escherichia coli; 32 ug/mL,9.03% and 16.34%
CC(C)C[C@H](NC(=O)c1cccnc1)C(N)=O,Inhibition,Staphylococcus aureus; 32 ug/mL,11.42% and -3.35%
same,Inhibition,Escherichia coli; 32 ug/mL,-6.61% and -6.83%
NC(=O)[C@@H]1CCCN1C(=O)c1ccccn1,Inhibition,Staphylococcus aureus; 32 ug/mL,30.13% and 31.7%
same,Inhibition,Escherichia coli; 32 ug/mL,20.95% and 16.57%
NC(Cc1ccc(F)c(F)c1)C(=O)O.O=C(O)C(F)(F)F (stereo not given),Inhibition,Staphylococcus aureus; 32 ug/mL,14.42% and 15.4%
same,Inhibition,Escherichia coli; 32 ug/mL,15.3% and 11.55%
CCCNC(=O)C(Cc1ccc(F)cc1)NC(=O)c1ccccc1 (stereo not given),Inhibition,Staphylococcus aureus,25.83%
same,Inhibition,Escherichia coli,9.01%
NC(Cc1ccccc1F)C(=O)O.O=C(O)C(F)(F)F (stereo not given),Inhibition,Staphylococcus aureus; 32 ug/mL,11.55% and 11.5%
same,Inhibition,Escherichia coli; 32 ug/mL,17.44% and 15.69%
COc1cc(C(=O)N[C@@H](CC(C)C)C(=O)O)ccc1O,Inhibition,Staphylococcus aureus; 32 ug/mL,20.35% and 19.19%
same,Inhibition,Escherichia coli; 32 ug/mL,10.4% and 9.74%
O=C(NC(CCCc1ccccc1)C(=O)O)c1cccc2ccccc12 (stereo not given),Inhibition,Staphylococcus aureus; 32 ug/mL,21.08% and 19.14%
NC(=O)[C@H](Cc1ccccc1)NC(=O)c1cccnc1,Inhibition,Staphylococcus aureus; 32 ug/mL,29.26% and 26.43%
same,Inhibition,Escherichia coli; 32 ug/mL,20.31% and 18.99%
C[C@H](NC(=O)c1ccccc1Cl)C(=O)O,Inhibition,Staphylococcus aureus; 32 ug/mL,13.46% and 14.36%
same,Inhibition,Escherichia coli; 32 ug/mL,2.9% and -3.06%
[C-]#[N+]c1ccc(C(=O)NC(CC=C)C(=O)NCCC)cc1 (stereo not given),Inhibition,Staphylococcus aureus,14.2%
same,Inhibition,Escherichia coli,6.66%
[C-]#[N+]c1ccc(C(=O)NC(CC)C(=O)NCCC)cc1 (stereo not given),Inhibition,Staphylococcus aureus,19.19%
same,Inhibition,Escherichia coli,3.26%
CCCNC(=O)C(Cc1ccccc1)NC(=O)Cc1ccccc1 (stereo not given),Inhibition,Staphylococcus aureus,29.57%
same,Inhibition,Escherichia coli,14.02%
NC(Cc1ccc(F)cc1)C(=O)O.O=C(O)C(F)(F)F (stereo not given),Inhibition,Staphylococcus aureus; 32 ug/mL,15.79% and -3.39%
same,Inhibition,Escherichia coli; 32 ug/mL,9.45% and 2%
CCCNC(=O)C(Cc1ccccc1C)NC(=O)c1ccc(C(F)(F)F)cc1 (stereo not given),Inhibition,Staphylococcus aureus,28.42%
same,Inhibition,Escherichia coli,15.38%
CCCNC(=O)C(Cc1ccccc1)NC(=O)c1ccc(F)cc1 (stereo not given),Inhibition,Staphylococcus aureus,30.52%
same,Inhibition,Escherichia coli,11.25%
O=C(Cc1cccc(Br)c1)N[C@@H](Cc1ccccc1)C(=O)O,Inhibition,Staphylococcus aureus; 32 ug/mL,8.37% and -0.37%
same,Inhibition,Escherichia coli; 32 ug/mL,5.53% and 8.68%
[C-]#[N+]c1ccc(C(=O)NC(CC#C)C(=O)NCCC)cc1 (stereo not given),Inhibition,Staphylococcus aureus,27.84%
same,Inhibition,Escherichia coli,17.34%
Cc1ccc(C(=O)NC(Cc2ccccc2C#N)C(=O)O)cc1 (stereo not given),Inhibition,Staphylococcus aureus; 32 ug/mL,24.12% and 21.1%
same,Inhibition,Escherichia coli; 32 ug/mL,12.75% and 9.35%
[C-]#[N+]c1ccc(C(=O)NC(Cc2ccccc2F)C(=O)NCCC)cc1 (stereo not given),Inhibition,Staphylococcus aureus,22.89%
same,Inhibition,Escherichia coli,11.79%
NC(Cc1ccccc1I)C(=O)O.O=C(O)C(F)(F)F (stereo not given),Inhibition,Staphylococcus aureus; 32 ug/mL,9.99% and 15.72%
same,Inhibition,Escherichia coli; 32 ug/mL,13.12% and 15.99%
O=C(NC(Cc1ccc(Cl)nc1)C(=O)O)c1ccccc1 (stereo not given),Inhibition,Staphylococcus aureus; 32 ug/mL,22.85% and 23.42%
same,Inhibition,Escherichia coli; 32 ug/mL,9.12% and 5.81%
O=C(N[C@@H](Cc1ccccc1)C(=O)O)C1CCCCC1,Inhibition,Staphylococcus aureus; 32 ug/mL,12.87% and 13.13%
same,Inhibition,Escherichia coli; 32 ug/mL,2.23% and -1.68%
Cc1ccc(C(=O)NC(Cc2cc(F)c(F)cc2F)C(=O)O)cc1 (stereo not given),Inhibition,Staphylococcus aureus; 32 ug/mL,24.46% and 19.13%
same,Inhibition,Escherichia coli; 32 ug/mL,4.35% and 11.7%
CC(C)[C@H](NC(=O)c1cccc(C(F)(F)F)c1)C(=O)O,Inhibition,Staphylococcus aureus; 32 ug/mL,19.09% and 11.5%
same,Inhibition,Escherichia coli; 32 ug/mL,0.57% and -0.75%
[C-]#[N+]c1ccc(C(=O)NC(Cc2ccc(F)cc2)C(=O)NCCC)cc1 (stereo not given),Inhibition,Staphylococcus aureus,26.08%
same,Inhibition,Escherichia coli,15%
[C-]#[N+]c1ccc(C(=O)NC(Cc2ccc(C(F)(F)F)cc2)C(=O)NCCC)cc1 (stereo not given),Inhibition,Staphylococcus aureus,24.86%
same,Inhibition,Escherichia coli,13.88%
